Reference: publication PMC4336329 (PLoS ONE, 2015)
Screen size: about 310,000 compounds; about 2,200 (0.71%) showed an effect of 50% or more. The effect is printed as a negative number. The list comes from a sample in which strong results are over-represented; it also holds similar structures and randomly drawn compounds.

What follows are compounds tested against human ether-à-go-go-related gene (hERG) potassium channel (human, UniProt Q12809) (assay: primary screen, population patch clamp on CHO cells stably expressing hERG; higher = less effect of the substance).
human ether-à-go-go-related gene (hERG) potassium channel, sequence (Q12809 whole entry, looked up): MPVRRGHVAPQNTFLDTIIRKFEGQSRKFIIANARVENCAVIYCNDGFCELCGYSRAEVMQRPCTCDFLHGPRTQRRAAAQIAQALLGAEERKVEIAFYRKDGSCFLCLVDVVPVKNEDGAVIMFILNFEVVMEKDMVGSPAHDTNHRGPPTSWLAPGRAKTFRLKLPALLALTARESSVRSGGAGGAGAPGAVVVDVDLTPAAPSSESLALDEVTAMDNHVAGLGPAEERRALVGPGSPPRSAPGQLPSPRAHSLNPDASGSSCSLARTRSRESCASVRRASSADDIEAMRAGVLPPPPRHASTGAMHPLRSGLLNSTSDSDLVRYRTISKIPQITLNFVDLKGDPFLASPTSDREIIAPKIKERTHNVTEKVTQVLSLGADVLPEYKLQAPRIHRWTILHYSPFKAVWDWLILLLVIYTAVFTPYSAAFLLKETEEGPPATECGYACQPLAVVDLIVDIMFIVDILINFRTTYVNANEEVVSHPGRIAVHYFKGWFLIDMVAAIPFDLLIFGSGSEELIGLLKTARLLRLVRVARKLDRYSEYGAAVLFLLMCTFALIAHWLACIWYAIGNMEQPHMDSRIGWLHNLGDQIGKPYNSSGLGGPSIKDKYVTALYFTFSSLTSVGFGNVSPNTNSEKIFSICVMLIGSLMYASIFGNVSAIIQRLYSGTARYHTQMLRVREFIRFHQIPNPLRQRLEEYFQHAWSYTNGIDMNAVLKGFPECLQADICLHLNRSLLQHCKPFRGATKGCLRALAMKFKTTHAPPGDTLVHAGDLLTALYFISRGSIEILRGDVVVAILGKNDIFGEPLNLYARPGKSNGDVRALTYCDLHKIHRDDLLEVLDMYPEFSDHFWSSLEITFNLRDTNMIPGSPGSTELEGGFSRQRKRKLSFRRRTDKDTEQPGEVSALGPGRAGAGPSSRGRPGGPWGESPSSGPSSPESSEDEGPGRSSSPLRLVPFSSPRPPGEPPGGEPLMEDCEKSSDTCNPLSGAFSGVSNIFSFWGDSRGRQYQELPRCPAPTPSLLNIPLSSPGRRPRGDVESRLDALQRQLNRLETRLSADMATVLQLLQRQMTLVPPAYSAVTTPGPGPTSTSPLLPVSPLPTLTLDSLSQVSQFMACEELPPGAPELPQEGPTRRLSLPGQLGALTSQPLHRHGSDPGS

SMILES	hERG current change (%, negative = inhibition) at 1uM [%]
CCOC(=O)C1(Cc2cccc(OC)c2)CCN(Cc2cccn2-c2nccs2)CC1	-77.7
OC(CN1C2=NCCN2c2ccccc21)c1ccc(Br)cc1 (stereo not drawn)	-63
O=C(CSc1nnc(-c2cccnc2)n1Cc1ccco1)NCc1ccc2c(c1)OCO2	-20.4
Cc1nc2ccccc2nc(C)c1=NOCc1ccc(Cl)cc1Cl	0.014
Cc1cccc(NC(=O)c2cc(NC(=O)c3ccccc3)ccc2N2CCCCC2)c1	3.79
O=C(O)Cn1nc2c3c(cccc3c1=O)-c1ccccc1-2	8.49
CCOc1ccc(NC(=O)COc2ccc3c(c2)OCO3)cc1	7.57
COc1ccc(-n2c(-c3ccc(Br)cc3)c[n+]3c2CCCCC3)cc1.[Br-]	-24.6
Cc1ccc(NC(=O)NCCCCc2ccccc2)cc1	14.4
Clc1ccc(SCCCN2CCCCC2)cc1.O=C(O)C(=O)O	-24.5
COc1ccc(NC(=O)CN2CCCC2)cc1	14.6
CCOC(=O)C1(CCCc2ccccc2)CCN(Cc2cn(CC)nc2C)CC1	-59.8
CCCNc1c(NS(=O)(=O)c2ccc(OC)c(OC)c2)c(=O)oc2ccccc12	-77.2
CC(=O)Nc1ccc(OS(=O)(=O)c2cc(Cl)ccc2C)cc1	13.6
CCOc1ccc(OCCNC2CCCC2)cc1	2.09
Cc1cccc(CCNCc2cc3ccc(C)cc3[nH]c2=O)c1	-54.6
Clc1nc(CN2CCCCC2)nc2sc3c(c12)CCCC3	7.88
O=C(NC1CCN(Cc2ccccc2)CC1)c1ccccc1	2.84
Cc1nc2ccc(Br)cc2c2c1CC(CO)O2 (stereo not drawn)	15.9
COc1ccc(/C=N\NC(=O)c2cc(O)c(O)c(O)c2)cc1CN1CCN(c2ccc(F)cc2)CC1	10.4
CC(=O)N1CCN(c2nc(-c3cccs3)nc3ccccc23)CC1	-49.4

SMILES	hERG current change (%, negative = inhibition) at 1uM [%]
O=C(Nc1ccnn1C1CCN(Cc2ccccn2)CC1)c1cccc(F)c1	6.56
CCN(CC(=O)Nc1c(F)cccc1F)C(=O)c1ccc(C#N)cc1	8.99
Cc1ccc(N2C(=O)C3C4CC(=O)C(c5ccccc54)C3C2=O)cc1 (stereo not drawn)	4.46
Cn1c(CSCc2ccc(Cl)c(Cl)c2)nnc1SCC(=O)Nc1nccs1	2.81
CC(C)Oc1ccc(CN2CCC(n3nccc3NC(=O)CCc3ccccc3)CC2)cc1	-86.3
Cc1occc1C(=O)N/N=C/c1ccc(N(C)C)cc1	15.7
COc1ccc(C(=O)NC2CC2)cc1OC1CCN(Cc2ccc(F)cc2Cl)CC1	-62
CCOC(=O)N1CCC(N2CCCC(C(=O)c3cc(C)c(OC)c(C)c3)C2)CC1 (stereo not drawn)	-28.1
CCOc1cc(N2CCOCC2)c(OCC)cc1NC(=O)c1ccc(C)s1	-1.15
CCCN=C(C)c1c(-c2ccccc2)[nH]n(-c2nc3ccccc3s2)c1=O	7.75
O=C(Nc1cccc(F)c1)Nc1ccccn1	16
O=C(NN1C(=O)c2ccccc2NC1c1ccco1)c1ccc(Br)cc1 (stereo not drawn)	-50.4
CC(=O)Nc1ccc(/C=N/NC(=O)CCN2CCN(c3ccccc3)CC2)cc1	5.44
COc1ccc(-c2cc(C3CCN(Cc4ccc([N+](=O)[O-])cc4)CC3)[nH]n2)cc1	-44.3
CCCOc1ccc(C2=CSC3=NCCN23)cc1Cl	-23.5
O=[N+]([O-])c1ccc(CS(=O)(=O)N2CCN(c3ccccc3)CC2)cc1	-3.45
COc1ccc(/C=C/CN2CCC(CO)(Cc3ccccc3Cl)CC2)cc1	-61.9
COc1cc(C(CCN2CCCCC2)c2c(OC)cc(OC)c3c(-c4ccccc4)cc(=O)oc23)cc(OC)c1OC (stereo not drawn)	-12
Cc1nnsc1C(=O)Nc1ccc(S(=O)(=O)N2CCCCC2C)cc1 (stereo not drawn)	12.5
O=C(Nc1cccc(F)c1)N1CCN(C/C=C/c2ccccc2)CC1	-19.1
COCC(=O)N(Cc1cc2cc(C)ccc2[nH]c1=O)c1ccc(C)c(C)c1	16.4

SMILES	hERG current change (%, negative = inhibition) at 1uM [%]
COC(=O)c1cccc(NC(=O)c2ccc(S(=O)(=O)N3CCN(C)CC3)cc2)c1	16.5
CC(=O)c1cccc(CN2CCCCC2C(=O)Nc2ccc(Oc3ccccc3)nc2)c1 (stereo not drawn)	0.714
COc1ccc(CC2(CO)CCN(Cc3cccn3-c3ccccn3)CC2)cc1	-84.2
CCCC(=O)Nc1c2c(nn1-c1cccc(C)c1C)CS(=O)(=O)C2	4.62
Br.c1ccc(C2CNCc3c2ccc2ccccc32)cc1 (stereo not drawn)	1.84
COc1ccc(CN2CCC(C(=O)N(C)CCc3ccc(OC)c(OC)c3)CC2)c(OC)c1.O=C(O)C(=O)O	-18
O=C(COc1ccccc1Cl)N1CCCC(N2CCN(c3ccc(F)cc3)CC2)C1 (stereo not drawn)	-19.5
CS(=O)(=O)Nc1ccc(C2=NN(C(=O)c3ccco3)C(c3ccc(F)cc3)C2)cc1 (stereo not drawn)	-44.7
CN1CCN(c2nc(-c3ccccc3Cl)nc3ccccc23)CC1	-19.8
CC(/C=N/NC(=O)c1cc(-c2ccncc2)nc2ccccc12)=C\c1ccco1	0.477
O=C(CSc1nc2ccccc2c(=O)n1Cc1ccco1)NCc1ccco1	-40.8
Cc1csc2nc3cc(C(N)=O)ccc3c(=O)n12	10.2
O=c1[nH]c(=O)c2nc3ccccc3nc2[nH]1	2.78
Cc1cccc(NC(=O)c2cc3c(=O)n4ccccc4nc3n(CC(C)C)c2=N)c1	-52.2
O=C(Cc1coc2cc3c(cc12)CCC3)NC1CCCCCCC1	0.112
C=CCN1C(=O)NC(=O)C(CCc2ccncc2)(CCc2ccncc2)C1=O	-12.3
O=C(CN(Cc1ccccc1)S(=O)(=O)c1ccc(Cl)cc1)NCC1CCCO1 (stereo not drawn)	3.41
Cc1nc2ccc([N+](=O)[O-])cc2c(=O)n1Cc1ccc([N+](=O)[O-])cc1	-76.5
CCCN1CCC(=O)N([C@H](CO)Cc2ccccc2)CC1	6.98
Cc1cccc(NC(=O)CN2CCN(C(=O)C3CCCO3)CC2)c1C (stereo not drawn)	5.32
CCCCN(C)C(=O)C1CCN(Cc2ccccn2)CC1.O=C(O)C(=O)O	6.35

SMILES	hERG current change (%, negative = inhibition) at 1uM [%]
CCc1cc(CNC(=O)c2ccc(OC3CCN(CCc4ccccc4)CC3)cc2)on1	-54.4
CCCCN(CC)CCCNC(=O)c1cn(C)c2ccc(S(=O)(=O)N(C)C3CCCCC3)cc2c1=O	-66.6
CCCn1c(=N)c(C(=O)NCc2ccc3c(c2)OCO3)cc2c(=O)n3cccc(C)c3nc21	-67.3
O=C(Cn1c(=O)cnc2ccccc21)N1CCN(S(=O)(=O)c2ccccc2Br)CC1	36.9
CSc1cccc(CN2CCC(CO)(Cc3cccc(C(F)(F)F)c3)CC2)c1	-35.9
CCOC(=O)c1c(C)[nH]c(C)c1C(=O)CSc1nc2ccccc2[nH]1	13.8
COc1ccc(CCNC(=O)COC(=O)/C=C/c2cccs2)cc1OC	11.7
CCOC(=O)c1c(C)nc2ncccn12	2.38
CCOC(=O)c1c(CN2CCCCC2)n(C)c2cc(Br)c(O)cc12	-68.8
C[C@@H](C(=O)NCc1c(F)cccc1Cl)N1C(=O)N2CCc3c([nH]c4ccccc34)[C@@]2(C)C1=O	4.12
Cl.O=C(NCCCn1ccnc1)c1ccc(S(=O)(=O)N2CCCCCC2)cc1	9.74
O=C(NCCCn1ccnc1)/C(=C\c1ccccc1Cl)NC(=O)c1ccccc1	6.1
CCc1nnc(NC(=O)C2COc3ccccc3O2)s1 (stereo not drawn)	2.41
c1nc(NCC2(N3CCOCC3)CCCCC2)c2ccsc2n1	-54.5
O=C(C1CCN(CC2CC=CCC2)CC1)N(CCc1ccccc1)Cc1ccccc1 (stereo not drawn)	-47
C/C(=N\OCC(=O)Nc1ccc(OC(F)(F)F)cc1)c1ccc2c(c1)OCCO2	6.61
COc1cccc(CNC(=O)CCC2CCCN(Cc3cc(Cl)ccc3O)C2)c1 (stereo not drawn)	-20
COc1nnc(-c2ccc(C)cc2)c2ccccc12	13.6
CCOc1ccc(NC(=O)N(CCC(C)C)C2CCN(C(C)=O)CC2)cc1	7.21
O=C(NC1CCCCCC1)c1cc2c(=O)n3ccccc3nc2s1	8.59
O=C(Nc1c2c(nn1-c1ccc([N+](=O)[O-])cc1)CS(=O)(=O)C2)c1ccco1	-24.1
